Experimental data: PubChem BioAssay (Tox21)
Inconclusive results are not listed. Where a call stands in place of a potency, no number is given. The source made the active and inactive calls. Calls follow the shape of the dose curve; as a rule, active = well fitted cell-killing curve with a large enough effect in the repeat runs; inconclusive = weak or mixed curves, or effect the other way; inactive = flat fitted curve, though single readings scatter.

Assay: qHTS assay to identify small molecule antagonists of the retinoid acid receptor (RAR) signaling pathway - cell viability counter screen (AID 1159551); also: nearly all actives have a fitted effect of over 35% in size
Conditions: C3RL4 cells viability, ATP luminescence (CellTiter-Glo), 6 h; series mostly up to 92.4 µM
Description: U.S. Tox21 Program National Center for Advancing Translational Sciences [NCATS] NIH Chemical Genomics Center [NCGC] U.S. Environmental Protection Agency [EPA] National Institutes of Environmental Health Sciences [NIEHS] National Toxicology Program [NTP] U.S. Food and Drug Administration [FDA] Tox21 Assay Overview: All-trans Retinoic acid (atRA) is the potent natural metabolite of retinol and plays an important role in normal embryonic development and maintenance of cellular phenotype in adult animals. atRA is the activating ligand for the retinoic acid receptors (RARs) which form heterodimers with retinoid X receptors (RXRs) on the retinoic acid response element (RARE). Through activation of the RAR/RXRs nuclear receptors, atRA regulates the transcription of a large number of protein-coding genes and regulatory RNAs. Intracellular levels of atRA are controlled by the retinol signaling pathway (RSP) that regulates the biosynthesis and catabolism of atRA to maintain physiological levels. Chemicals that interfere with the RSP can cause abnormal intracellular levels of atRA and therefore are potential developmental toxicants. To assess compounds for the potential adverse effect on embryonic development through interfering with retinol signaling, a cell-based RARE luciferase reporter gene assay was used. C3RL4 cell line (OARSA/CFSAN/FDA, Laurel, MD) was used to screen Tox21 10K compound library for identifying inhibitors of the RSP. Also cytotoxicity was assessed by determining the viability of cells based on the quantitation of ATP.
Tox21 Assay Protocol Summary: C3RL4 cells were seeded at 1,000/well in 4 uL of assay medium into white solid 1,536-well tissue culture plates (Greiner Bio-One North America Inc. Monroe, NC) using a Multidrop Combi (Thermo Scientific, Waltham, MA) dispenser. After incubation at 37 C and 5% CO2 for an overnight, 23 nL of compounds dissolved in DMSO, positive control or DMSO only were transferred by a Pintool station (Kalypsys, San Diego, CA). One ul of 1 uM (final concentration) of Retinol was added right after the compound addition by using a Flying Reagent Dispenser (FRD) (Aurora Discovery, San Diego, CA). After 6 hr incubation at 37 C and 5% CO2, 5 uL of CellTiter-Glo reagent (Promega Corporation, Madison, WI) was added to each assay plate using an FRD. Luminescence was quantified on a ViewLux plate reader (PerkinElmer, Waltham, MA) after 30 min incubation at room temperature.
Potency is read from the fitted curve at half-maximal effect.

| Structure (SMILES) | Potency |
| --- | --- |
| COCC(=O)N(c1c(C)cccc1C)[C@H](C)C(=O)OC | inactive |
| Nc1ccc([N+](=O)[O-])cc1Cl | inactive |
| CC(=O)[O-].CC(=O)[O-].O.O.[Cd+2] | inactive |
| CC(C)[C@H](C(=O)O[C@H](C#N)c1cccc(Oc2ccccc2)c1)c1ccc(Cl)cc1 | inactive |
| O=C(NC(=O)c1c(F)cccc1F)Nc1cc(Cl)c(OC(F)(F)C(F)F)c(Cl)c1 | inactive |
| Oc1c(Br)c(Br)c(Br)c(Br)c1Br | inactive |
| S=C=Nc1cccc2ccccc12 | inactive |
| CC1(C)CN=C(NN=C(/C=C/c2ccc(C(F)(F)F)cc2)/C=C/c2ccc(C(F)(F)F)cc2)NC1 | 43.3 µM (active) |
| CN(C)S(=O)(=O)N(SC(F)(Cl)Cl)c1ccccc1 | 48.6 µM (active) |
| CCN(CC)c1c([N+](=O)[O-])cc(C(F)(F)F)c(N)c1[N+](=O)[O-] | inactive |
| CC(C)OS(C)(=O)=O | inactive |
| Oc1cccc(-c2ccccc2)c1 | inactive |
| Nc1ccccc1C(=O)OC/C=C/c1ccccc1 | inactive |
| COC(=O)N(C(=O)N1COC2(C(=O)OC)Cc3cc(Cl)ccc3C2=N1)c1ccc(OC(F)(F)F)cc1 (stereo not given) | inactive |
| Oc1c(Cl)c(Cl)cc(Cl)c1Cl | inactive |
| ClCc1ccccc1CCl | inactive |
| Nc1ccc(Sc2ccc(N)cc2)cc1 | inactive |
| CCS(=O)(=O)c1cccnc1S(=O)(=O)NC(=O)Nc1nc(OC)cc(OC)n1 | inactive |
| Cn1[nH]nnc1=S | inactive |
| CC(C)(C)c1cc([N+](=O)[O-])cc(C(C)(C)C)c1O | inactive |

| Structure (SMILES) | Potency |
| --- | --- |
| CCCCOCN(C(=O)CCl)c1c(CC)cccc1CC | inactive |
| CC(C)(C)c1ccc(CSc2cnn(C(C)(C)C)c(=O)c2Cl)cc1 | inactive |
| ClC1=C(Cl)C2(Cl)C3C(Cl)C(Cl)CC3C1(Cl)C2(Cl)Cl (stereo not given) | inactive |
| COc1cc(N)c(Cl)cc1C(=O)NC1CN2CCC1CC2 (stereo not given) | inactive |
| N#Cc1ccccc1Cl | inactive |
| CC(=O)c1ccc(-c2ccccc2)cc1 | inactive |
| CCOCCOC(C)=O | inactive |
| O=[N+]([O-])c1cc(Cl)ccc1Cl | inactive |
| C=CCOC(N)=O | inactive |
| CC(C)CC(C)N (stereo not given) | inactive |
| CCCN(CC)CC1COC2(CCC(C(C)(C)C)CC2)O1 (stereo not given) | inactive |
| SCc1ccco1 | inactive |
| Clc1ccc(C(c2ccccc2Cl)C(Cl)(Cl)Cl)cc1 (stereo not given) | inactive |
| C[C@@H]1CC[C@@]2(OC1)O[C@H]1[C@@H](O)[C@H]3[C@@H]4CC[C@H]5C[C@@H](O[C@@H]6O[C@H](CO)[C@H](O[C@@H]7O[C@H](CO)[C@@H](O)[C@H](O[C@@H]8OC[C@@H](O)[C@H](O)[C@H]8O)[C@H]7O[C@@H]7O[C@H](CO)[C@@H](O)[C@H](O[C@@H]8O[C@H](CO)[C@@H](O)[C@H](O)[C@H]8O)[C@H]7O)[C@H](O)[C@H]6O)[C@H](O)C[C@]5(C)[C@H]4CC[C@]3(C)[C@H]1[C@@H]2C | 25.8 µM (active) |
| Oc1ccc(I)cc1 | inactive |
| CCC(C)c1cc(C(C)(C)C)cc(-n2nc3ccccc3n2)c1O (stereo not given) | inactive |
| C=COCCCl | inactive |
| CC(C)N1C(=O)N(c2ccccc2)CSC1=NC(C)(C)C | inactive |
| CC(=O)/C=C/c1ccc2c(c1)OCO2 | inactive |
| CCN | inactive |
